Source: the supplement of paper PMC10498489
Out of some 2,300 compounds screened, about 330 (14%) showed activity. A selection follows. Unmarked numbers belong to inactive results.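 How the source made its calls: active = median modified Z-score above 1.96; inactive = 1.96 or below.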

What follows are compounds tested on HepG2 Srxn1-GFP reporter cells (+30 nM CDDO-Me) (assay: Srxn1-GFP intensity median modified Z-score relative to plate median; higher = stronger NRF2 / oxidative stress reporter activation, active = hit call of the paper). Conditions: 10 µM; exposure time: 24h.
Outline: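 Values give the median, over replicates, of the modified Z-score of GFP intensity on each plate. HepG2 Srxn1-GFP BAC reporter cells were co-treated for 24 h with an NRF2 activator at 30 nM and compound at 10 μM (≤0.1% DMSO) in three replicate plates, then analysed per cell for cytoplasmic GFP on confocal images with at least 100 cells. Scaling used 1.4826 × median absolute deviation.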

| SMILES | Srxn1-GFP intensity median modified Z-score |
| --- | --- |
| CC(c1ncncc1F)[C@](O)(Cn1cncn1)c1ccc(F)cc1F (some centres undefined) [euspeclibcmpd477] | -0.000648 |
| CC1C(=NC(=O)C(NOC(C)(C)C(=O)O)c2csc(=N)[nH]2)C(=O)N1S(=O)(=O)O (centres undefined) [euspeclibcmpd708] | -0.0945 |
| O=C(Nc1ccc([N+](=O)[O-])cc1Cl)c1cc(Cl)ccc1O [euspeclibcmpd562] | 2.35 (active) |
| Oc1cccc2[nH]ccc12 [euspeclibcmpd2031] | -0.358 |
| CC(=O)OC1CCC2(C)C3CC(=O)C4(C)C(CC5OC6(CCC(C)CO6)[C@@H](C)C54)C3CC[C@H]2C1 (some centres undefined) [euspeclibcmpd1545] | -0.224 |
| CC(=O)O[C@H]1CC[C@@]2(C)C(CC[C@]3(C)C2CC=C2C4CC(C)(C)CC[C@]4(C)CC[C@]23C)C1(C)C (stereo partly drawn) [euspeclibcmpd1641] | -0.192 |
| COc1cc(C(=O)O)cc(OC)c1O [euspeclibcmpd1648] | 0.178 |
| CCN(CC)CCOC(=O)C(c1ccccc1)c1ccccc1 [euspeclibcmpd520] | 0.792 |
| CCCCCC(CC(O)=NO)C(=O)NC(C(=O)N1CCCC1CO)C(C)C (centres undefined) [euspeclibcmpd1993] | 11.7 (active) |
| O[C@@H]1[C@H](O)CO[C@H]1O [euspeclibcmpd1668] | -0.319 |
| CCOC(=O)C(CCc1ccccc1)NC1CCc2ccccc2N(CC(=O)O)C1=O (centres undefined) [euspeclibcmpd912] | 3.02 (active) |
| CNC(CC(=O)O)C(=O)O (stereo not drawn) [euspeclibcmpd1746] | -0.42 |
| CCC(C)[C@H]1O[C@]2(CC[C@@H]1C)C[C@@H]1C[C@@H](C/C=C(\C)[C@@H](OC3C[C@H](OC)C(O[C@H]4C[C@H](OC)[C@@H](O)[C@H](C)O4)[C@H](C)O3)[C@@H](C)/C=C/C=C3\CO[C@@H]4[C@H](O)C(C)=CC(C(=O)O1)[C@]34O)O2 (some centres undefined) [euspeclibcmpd982] | 0.921 |
| OC[C@H](O)[C@@H](O)CO [euspeclibcmpd2221] | -0.0632 |
| CC(C)=CCC/C(C)=C/CC/C(C)=C/CO [euspeclibcmpd2192] | 1.35 |
| C[n+]1cccc(C(=O)O)c1 [euspeclibcmpd1706] | -0.33 |
| COc1cc(OC)c2c(=O)c(OC)c(-c3ccccc3)oc2c1 [euspeclibcmpd1625] | 1.58 |
| CCO[C@@]1(C)C[C@H]1NC(=O)N[C@@H]1C[C@@H]1C(F)F | 0.985 |
| CCC(C)C(=O)O[C@H]1C[C@@H](C)C=C2C=C[C@H](C)[C@H](CC[C@@H]3C[C@@H](O)CC(=O)O3)[C@H]21 (some centres undefined) [euspeclibcmpd875] | -0.147 |
| CO[C@@H]1[C@@H](OC(N)=O)[C@@H](O)[C@H](Oc2ccc3c(=O)c(NC(=O)c4ccc(O)c(CC=C(C)C)c4)c(O)oc3c2C)OC1(C)C [euspeclibcmpd2334] | -0.255 |

| SMILES | Srxn1-GFP intensity median modified Z-score |
| --- | --- |
| C[N+](C)(C)CCOP(=O)(O)OP(=O)(O)OC[C@H]1OC(n2ccc(=N)[nH]c2=O)[C@H](O)[C@@H]1O (some centres undefined) [euspeclibcmpd812] | -0.665 |
| COc1cccc(O)c1O [euspeclibcmpd1624] | 10.7 (active) |
| O=c1cc(-c2ccccc2)oc2cccc(O)c12 [euspeclibcmpd2071] | -0.0825 |
| COc1ccc2c(c1)OCc1c-2oc2cc(OC)ccc12 [euspeclibcmpd1708] | 13.6 (active) |
| CC1(C)SC2C(NC(=O)C(N)c3ccc(O)cc3)C(=O)N2[C@H]1C(=O)O (stereo partly drawn) [euspeclibcmpd23] | -0.305 |
| COc1ccc2c(c1)c(CC(=O)Nc1nccs1)c(C)n2C(=O)c1ccc(Cl)cc1 | 1.66 |
| O=C1CC(c2ccccc2)Oc2ccccc21 (centres undefined) [euspeclibcmpd1376] | 3.07 (active) |
| COc1cc2c(cc1OC)-c1cc3ccc(OC)c(OC)c3c[n+]1CC2 [euspeclibcmpd2350] | 0.574 |
| CC1=C(C(=O)O)N2C(=O)C(=NC(=O)C(N)C3CC=CCC3)C2SC1 (stereo not drawn) [euspeclibcmpd49] | -0.299 |
| CC[C@H](CCC(C)[C@H]1CCC2C3CCC4C[C@@H](O)CC[C@]4(C)C3CC[C@@]21C)C(C)C (some centres undefined) [euspeclibcmpd1543] | -0.389 |
| O=c1c(-c2ccc(O)cc2)coc2cc(O)cc(O)c12 [euspeclibcmpd1252] | 7.05 (active) |
| CCC(=O)OCC(=O)[C@@]1(OC(=O)CC)[C@@H](C)CC2C3CC=C4CC(=O)C=C[C@]4(C)C3(F)[C@@H](O)C[C@@]21C (stereo partly drawn) [euspeclibcmpd541] | -0.359 |
| CC(C)=C1CNC(C(=O)O)C1CC(=O)O (centres undefined) [euspeclibcmpd2009] | 0.265 |
| Cc1onc(-c2c(Cl)cccc2Cl)c1C(=O)NC1C(=O)N2C1SC(C)(C)C2C(=O)O (centres undefined) [euspeclibcmpd2174] | -0.262 |
| Cc1cccc(N=c2cc[nH]cc2S(=O)(=O)NC(=O)NC(C)C)c1 [euspeclibcmpd2184] | 0 |
| O=C(O[C@@H]1Cc2c(O)cc(O)cc2OC1c1cc(=O)c(O)c2c(O)c(O)cc(C3Oc4cc(O)cc(O)c4C[C@H]3O)c2c1)c1cc(O)c(O)c(O)c1 (stereo partly drawn) [euspeclibcmpd1583] | -0.77 |
| CCCCC(=O)O[C@]1(C(=O)CO)CCC2C3CC=C4CC(=O)CC[C@]4(C)C3[C@@H](O)C[C@@]21C (some centres undefined) [euspeclibcmpd786] | -0.698 |
| Cc1c(NC(=O)c2ccsc2)c(=O)n(-c2ccccc2)n1C | 0.403 |
| c1ccc2c(CC3=NCCN3)cccc2c1 [euspeclibcmpd204] | -0.697 |
| COc1cc(C(=O)O)cc(OC)c1O | 1.18 |

| SMILES | Srxn1-GFP intensity median modified Z-score |
| --- | --- |
| CCOC(=O)CCCCCCCCCCCCC1C=CCC1 (stereo not drawn) [euspeclibcmpd2000] | -0.411 |
| CC=CC1=C(C(=O)O)N2C(=O)C(NC(=O)C(N)c3ccc(O)cc3)C2SC1 (centres undefined) [euspeclibcmpd754] | 0.0492 |
| O=C1CC2(CCCC2)CC(=O)N1CCCCN1CCN(c2ncccn2)CC1 [euspeclibcmpd948] | 0.569 |
| N#Cc1ccc(C(c2ccc(C#N)cc2)n2cncn2)cc1 [euspeclibcmpd693] | -0.19 |
| C=C1CC[C@H](O)C/C1=C/C=C1\CCCC2(C)C1CCC2C(C)CCCC(C)C (some centres undefined) [euspeclibcmpd353] | 2.95 (active) |
| CC1CCC2[C@@]3(C)C=CC(=O)C(C)(C)C3CC3OC(=O)C(=O)C1[C@]32C (some centres undefined) [euspeclibcmpd1535] | 9.38 (active) |
| COc1cc(=NS(=O)(=O)c2ccc(N)cc2)[nH]cn1 [euspeclibcmpd400] | -0.55 |
| C[C@]12C=CC(=O)CC1=CCC1C2C(=O)C[C@@]2(C)C1CC[C@]2(O)C(=O)CO (stereo partly drawn) [euspeclibcmpd243] | -0.188 |
| O=C(CCc1ccccc1)NCCO | 1.29 |
| CC[C@H]1OC(=O)C(C)[C@@H](O[C@H]2C[C@@](C)(OC)[C@@H](O)[C@H](C)O2)[C@H](C)[C@@H](O[C@@H]2O[C@H](C)C[C@H](N(C)C)[C@H]2O)[C@](C)(OC)CC(C)C(=O)C(C)[C@@H](O)[C@]1(C)O (some centres undefined) [euspeclibcmpd669] | 1.56 |
| COC1CC2CCC(C)C(O)(O2)C(=O)C(=O)N2CCCCC2C(=O)OC(C(C)CC2CCC(O)C(OC)C2)CC(=O)/C(C)=C/C(C)C(O)C(OC)C(=O)C(C)CC(C)/C=C/C=C/C=C/1C (centres undefined) [euspeclibcmpd645] | 2.8 (active) |
| CC(C)=CCc1c2c(c3occ(-c4ccc(O)cc4)c(=O)c3c1O)C=CC(C)(C)O2 [euspeclibcmpd1709] | 1.14 |
| CN[C@@H]1[C@H](OC2[C@H](O[C@H]3[C@H](O)[C@@H](O)[C@H](N=C(N)N)[C@@H](O)[C@@H]3N=C(N)N)O[C@@H](C)[C@]2(O)C=O)O[C@@H](CO)[C@H](O)[C@H]1O (some centres undefined) [euspeclibcmpd270] | -0.445 |
| CC(N=C(N=c1cc[nH]cc1)NC#N)C(C)(C)C (centres undefined) [euspeclibcmpd960] | 0.333 |
| CN1C(=O)CC[C@H]1c1cccnc1 [euspeclibcmpd75] | -0.303 |
| N#C[C@@H]1C[C@@H]2C[C@@H]2N1C(=O)C(N)C12CC3CC(CC(O)(C3)C1)C2 (some centres undefined) [euspeclibcmpd1283] | -0.27 |
| CCOc1cccc(C(=O)c2ccc(O)c(O)c2O)c1 [euspeclibcmpd1514] | -0.219 |
| CC1(C)CC[C@]2(C(=O)O)CC[C@]3(C)C(=CCC4[C@@]5(C)CC[C@@H](O)C(C)(C)C5CC[C@]43C)C2C1 (some centres undefined) [euspeclibcmpd1603] | 4.09 (active) |
| COc1cc(OC)c2c(=O)c(-c3ccccc3)c(C)oc2c1OC [euspeclibcmpd2303] | 1.35 |
